# Bioassay records as filed in PubChem.
# Dicer inh: inhibitors of human Dicer processing of pre-microRNA; cat-ELCCA pre-miR-21 Dicer processing, chemiluminescence; active compounds read high; z-score at 25 µM; actives 6% (n = 47,000); in the data active = z-score above about 3, passing the limit was not always enough;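 note: higher signal means more uncleaved substrate so more Dicer inhibition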
# Numbers stand for hits; – = inactive. Only a selection was taken, and hits are over-represented in it overall.
SMILES,Dicer inh
CNC(=S)N/N=C/c1ccccc1O,–
CCOC(=O)c1ccc(Cl)c(NC(=S)N(C)C)c1,–
O=C(NNc1cc(Cl)ccc1Cl)c1sccc1Cl,5.2
Cc1ccc2c(c1)-c1cc(C)nn1C(c1ccc(O)cc1)N2 (centres undefined),–
Cc1ccc(NC(=O)NN2CC(=O)N(c3ccccc3F)CC2=O)cc1,4.83
CCc1nc2c(sc3nc(C)cc(C)c32)c(=O)o1,–
CCC1(c2cccc(OC(=O)Nc3ccc(OC(F)(F)F)cc3)c2)CCCCN(C)C1=O (centres undefined),3.8
Cc1cc(O/C=C/C(=O)c2ccc(Br)cc2)ccc1Cl,–
N#Cc1cccnc1NNC(=O)COCC(=O)O,–
FC(F)(F)c1cc(N2CCOCC2)c2cccc(Cl)c2n1,–
O=C1Nc2ccc(S(=O)(=O)NCCO)c3cccc1c23,–
Cc1ccc(C2Nn3c(C)nnc3SC2C(=O)Nc2cc(C)ccc2C)cc1 (centres undefined),–
Cc1c(C)c(C)c(S(=O)(=O)Nc2cc(Cl)cc(Cl)c2)c(C)c1C,–
O=C(Nc1ccccc1)c1nc(-c2ccccc2)n(-c2ccccc2)n1,–
Cc1ccc(Oc2ncc(Cl)cc2C(F)(F)F)c2c1CCC2,–
Cn1nc(-c2ccc(-c3ccn(S(C)(=O)=O)n3)s2)cc1C(F)(F)F,4
CCOC(=O)C1=NN(c2ccc(C)cc2)C2C(=O)N(c3ccc(Br)cc3)C(=O)C12 (centres undefined),–
CCC(=O)Oc1ccc2nc(-c3ccc(C)c(C)c3)oc(=O)c2c1,–
CCSc1nc2c(c(=O)n1CC)C1(CCCC1)Cc1ccccc1-2,–
CCOc1ccc(/C=C/c2nc(-c3ccc(OC)c(OC)c3)no2)cc1OCC,5.15
Cn1c(NCCCO)nc2c(c1=O)C1(CCCCC1)Cc1ccccc1-2,–
OCC12CC3CC(CC(Br)(C3)C1)C2,–
Cc1cc(Oc2cc(C)c(Cl)c(C)c2)c2ccccc2n1,–
O=c1[nH]c2ccc([N+](=O)[O-])cc2nc1/C=C(\O)c1ccccc1,24
Cc1ccc2c(c1C)NC(=O)CC(c1ccccc1O)=N2,–
SMILES,Dicer inh
COC(=O)C1CCN(C(=O)Cn2cnc3c2c(=O)n(C)c(=O)n3C)CC1,4.6
Fc1cccc(Cl)c1Cn1nnc(-c2c(Cl)cccc2Cl)n1,–
O=S(=O)(NNc1c(Cl)cccc1Cl)c1cc(C(F)(F)F)cc(C(F)(F)F)c1,–
CC(C)(C)NC(=S)N/N=C/c1ccccc1Cl,–
Cc1cc(C)c(NC2=NS(=O)(=O)c3ccccc32)c(Cl)c1,–
N#Cc1c(F)ccc(NC(=O)Nc2ccc(Cl)cc2)c1F,–
Cc1ccc(-c2nnc3c4cnn(-c5ccccc5)c4ncn23)cc1,–
Cc1ccc(-c2csc3nc(-c4cccs4)oc(=O)c23)cc1,5.44
Cn1nc2c3ccccc3n(CC(=O)c3ccc(Br)cc3)c2nc1=S,–
Clc1ccc(Cc2cn3cc(-c4ccccc4)nc3s2)cc1,–
CCOc1ccc(C(=O)CC2(O)C(=O)Nc3ccccc32)cc1 (centres undefined),3.4
COc1ccccc1OCC(=O)O,–
COC(=O)C1=C(C)NC2=C(C(=O)c3ccccc32)C1c1ccc(OCC(=O)O)cc1 (centres undefined),–
CC(=NCc1ccc(C#N)cc1)c1c(C)cc(C)cc1O,–
Cc1cc(C)c2nc(Nc3nc(O)cc(=O)[nH]3)nc(C)c2c1,5.2
CCOC(=O)C1=C(C)NC2=C(C(=O)CC(C)(C)C2)C1c1ccccc1F (centres undefined),–
CCOC(=O)c1oc2cccc(OC(C)=O)c2c1C,5.7
COc1cc(CNCc2cc(Br)ccc2OC)cc(OC)c1,–
COc1ccc(S(=O)(=O)N2CCSC2c2cc(OC)ccc2OC)cc1 (centres undefined),3.7
Cc1cc(Cl)c(OC(=O)c2c(Cl)cccc2Cl)c(Cl)c1,–
CN1CCN(CN2C(=O)C3(OCCO3)c3ccccc32)CC1,–
Cn1cccc1CNCc1cccnc1,–
N#Cc1c(N)nc2c(c1-c1ccc(Cl)cc1)CCCCC2,–
Cn1c(SCc2nc(-c3ccccc3)no2)nnc1-c1ccco1,–
CC12CCC(C1)C(C)(C)C2NS(=O)(=O)c1cc(Cl)c(Cl)cc1Cl (centres undefined),–
SMILES,Dicer inh
C=CCN1C(=O)C2(/C(=C(/O)c3ccc(OC)cc3)C(=O)C(=O)N2CCCOC)c2ccccc21 (centres undefined),3.2
Cc1nc2ccc(NC(=O)c3ccccc3Cl)cc2o1,–
C=C(C)CSc1nc2sc3c(c2c(=O)[nH]1)CCCC3,–
c1ccc2c(C3Nc4cccc5cccc(c45)N3)cccc2c1,4.4
Cc1ccccc1C1Nc2ccccc2NC2=C1C(=O)CC(c1ccccc1)C2 (centres undefined),–
O=C(O)/C(=N/NC(=O)c1ccc(Cl)cc1)c1ccccc1,–
CN(C)CCCN1C(=O)C(=O)/C(=C(\O)c2ccc(F)cc2)C12C(=O)N(C)c1ccccc12 (centres undefined),–
O=S(=O)(c1ccccc1)n1nc(-c2ccccc2)nc1NCc1ccccc1,–
O=C(/C=C/c1cccs1)NC(=S)N1CCOCC1,–
COc1ccc(C(=O)CC(=O)c2cc(Cl)ccc2O)cc1OC,–
COC(=O)CSc1nc(N)cc(=O)[nH]1,–
Nc1ncnc2c1ncn2CCc1ccccc1,–
CSC(C)c1ccn(S(=O)(=O)c2ccc(Cl)cc2)n1 (centres undefined),–
COc1cccc(OC)c1NC(=O)NC(=O)c1c(OC)c(Cl)cc(Br)c1OC,–
S=C(Nc1cccc(Cl)c1)N1CCc2ccccc2C1,–
Cc1ccc(S(=O)(=O)Nc2cc(C(C)C)c(O)c(Cl)c2C)cc1,3.2
CN(C)CCN1C(=O)C(=O)/C(=C(\O)c2ccc(F)cc2)C12C(=O)N(C)c1ccccc12 (centres undefined),–
COc1ccc(Cl)cc1NC(C)=O,–
O=C(CC1(O)C(=O)N(Cc2ccccc2)c2ccc(Br)cc21)c1ccccn1 (centres undefined),–
CCN1C(=O)c2cccc3c(S(=O)(=O)N(C)c4ccccc4)ccc1c23,–
O=C(O)c1cccc2cccc(C(=O)O)c12,3.9
COc1cc(/C=C2\CCc3cc(OC)ccc3C2=O)cc(OC)c1,–
CC(=O)n1nccc1-c1sc(COc2cccc(Cl)c2)nc1C,–
Cc1cc(C)c(C)c(Oc2coc3cc(OCC(=O)OCC(C)C)ccc3c2=O)c1,–
FC(F)(F)c1nnc(Nc2ccc(Cl)cc2)s1,7.3
SMILES,Dicer inh
COc1ccc(C2Nc3cc(C)c(C)cc3NC3=C2C(=O)CC(C)(C)C3)cc1 (centres undefined),–
O=C(COC(=O)c1ccccc1-c1ccccc1)c1ccccc1,–
CCCCCCCC1N[C@H](C(=O)O)CS1 (some centres undefined),–
COc1ccc(O)c(C(=O)CC(=O)c2ccc(F)cc2)c1,–
CN1CCN(C(c2ccccc2)c2ccc(Cl)cc2)CC1 (centres undefined),–
CN1CCc2c(sc3c2C(=O)NC(/C=C\c2ccccc2)N3)C1 (centres undefined),–
Cc1onc(-c2c(Cl)cccc2Cl)c1C(=O)ONC(=O)C(C)(C)C,–
Cc1ccc(C)c(COc2ccc(C)nc2[N+](=O)[O-])c1,–
CN(C)C(=O)C(=O)c1c(-c2ccccc2)[nH]c2ccc(Cl)cc12,–
CCc1c(O)nc(SCC(=O)N2CCc3ccccc32)n(-c2ccccc2)c1=O,–
CCc1cc(-c2[nH]ncc2-c2ccc(OC)cc2)c(O)cc1O,–
CN1CCN(C(c2cccs2)N2CCN(C)CC2)CC1,4.6
CCOCCOC(=O)C1=C(C)NC2=C(C(=O)CC(c3ccc(Cl)cc3)C2)C1c1ccccc1F (centres undefined),–
Cc1ccc(S(=O)(=O)Nc2ccc(C)cc2NS(=O)(=O)c2cccc(C(F)(F)F)c2)cc1,–
O=S1(=O)CC(c2ccccc2)CS(=O)(=O)C1CCN1CCOCC1 (centres undefined),–
